Screening data deposited in PubChem by National Center for Advancing Translational Sciences (NCATS).
Shown are actives, neighbours in structure and some others; about 7.1% of the full set was active somewhere.
SW480 rereplic: induces DNA re-replication in SW480 colon adenocarcinoma cells | SW480 DNA re-replication, Hoechst DNA content imaging, 48 h | Potency, µM (series often up to 46.1 µM), hits mostly activators | actives 1.8% (n = 340,000); further: nearly all actives have a fitted effect of over 55% in size
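250 cells/well; 23 nL cpd via pin tool; 48 hr, 37 C, 5% CO2; Hoechst 40 min; imager read of total nuclear intensity, ex 405/em 500-530 nm.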
PINK1 modulator: changes PINK1 expression | Potency, µM (series often up to 76.6 µM), hits mostly activators | PINK1 immunofluorescence, high-content cytometry, 24 h | AID 624263 | actives 0.2% (n = 410,000); active means well fitted activation curve with a large enough effect; inconclusive means small, poorly fitted or top-dose-only effect; cell line not stated here; further: nearly all actives have a fitted effect of over 65% in size
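Fluorescence from anti-PINK1 antibody, together with nuclear and cell stains, was scanned on a laser-scanning cytometer. Before staining, stable-line cells were incubated 24 hours with compounds at 5 concentrations; primary antibody 12 h at 10 degrees C.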
S2 tox: reduces viability in counter-screen for ATXN expression inhibitors | S2 cells (HEK-293 line with an ATXN2-luciferase reporter) viability, CellTiter-Fluor protease fluorescence, 24 h | actives 0.49% (n = 400,000) | Potency, µM (top dose mostly 56.7 µM), hits mostly cytotoxic; further: nearly all actives have a fitted effect of over 40% in size
ATXN2 expr inh: reduces ATXN2 reporter expression in HEK-293 cells; Potency, µM (top dose mostly 57 µM), actives largely listed as inhibitors; HEK-293 ATXN2-luciferase reporter, luminescence, 24 h; actives 0.72% (n = 360,000); further: nearly all actives have a fitted effect of over 55% in size
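ATXN2-luciferase reporter cells (luciferase flanked by upstream and downstream ATXN2 gene portions) were treated 24 h at 37 °C with compounds at up to 57 uM. SteadyGlo luminescence gave expression; GF-AFC fluorescence gave viability.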
IL1B secr inh: inflammasome signaling inhibition, IL-1 beta readout; THP-1 LPS/ATP IL-1B secretion, AlphaLISA, 16 h; stronger effect = lower value; activity change, % at 57.5 µM; actives 4.7% (n = 360,000); in the data active means activity change below about -50%; inconclusive means mostly about -30% to -49%
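Secreted IL-1B measured by AlphaLISA bead assay after 16 h compound exposure of THP-1 cells; compounds (final up to 57.5 uM) added 1 h before LPS (250 ng/mL) and ATP (1.25 mM) stimulation; lower signal means less secretion.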
MCF10A rereplic: induces DNA re-replication in MCF 10a normal breast cells. MCF 10A DNA re-replication, Hoechst nuclear intensity, 48 h. Potency, µM (series often up to 46.1 µM), hits mostly activators. actives 2.9% (n = 350,000). AID 624296; further: nearly all actives have a fitted effect of over 50% in size
Of the large screens only hits and unclear results are named; the others gave an inactive call. Unless noted, the call rests on the fitted dose curve; in most records, active means well fitted curve in the direction sought with a large enough effect; inconclusive means small, poorly fitted or top-dose-only effect, or another doubt; inactive means no such curve, though single readings can be large; an effect the other way counts as inactive or inconclusive.

COc1ccccc1NC(=S)NCCc1c[nH]c2ccccc12	SW480 rereplic inconclusive
Cc1ccc2nc(NC(=O)CSc3nc4c(c(=O)n3C)SC(C)C4)sc2c1 (centres undefined)	ATXN2 expr inh inconclusive, IL1B secr inh -56.3
O=C(NNC(=O)c1cc(-c2ccncc2)nc2ccccc12)Nc1ccc(F)cc1	none
COCCCNC(=O)c1sc2ncnc(N3CCc4ccccc4C3)c2c1C	SW480 rereplic 21µM, MCF10A rereplic 15µM
CCN(CC)c1ccc(C(=O)O)cc1	none (no result: ATXN2 expr inh)
COc1ccc(C2C(C#N)=C(N)Oc3cc(N)ccc32)cc1 (centres undefined)	PINK1 modulator inconclusive (no result: ATXN2 expr inh)
CCOc1cc(C)ccc1OCc1nnc(SCC(=O)c2cccc([N+](=O)[O-])c2)n1C	SW480 rereplic inconclusive, IL1B secr inh -51.2
COc1cccc(-n2c(=O)c3sc4ccccc4c3n(CC(=O)Nc3ccccc3OC)c2=O)c1	S2 tox inconclusive (no result: SW480 rereplic, IL1B secr inh, MCF10A rereplic)
COCCN1C=C(C(=O)OC)C(c2ccc3c(c2)OCO3)C(C(=O)OC)=C1	none (no result: PINK1 modulator)
Nc1c(C(=O)Nc2ccc(Cl)cc2F)sc2nc(-c3cccs3)ccc12	none (no result: SW480 rereplic, S2 tox, IL1B secr inh, MCF10A rereplic)
COc1cc(OC)cc(-c2sc3ccc(OC)cc3c2C#CC2(N)CCCCC2)c1	SW480 rereplic 18µM, ATXN2 expr inh inconclusive, IL1B secr inh inconclusive, MCF10A rereplic 15µM (no result: S2 tox)
Cc1ccc(S(=O)(=O)/C(=C/Cl)NC(=O)c2ccccc2)cc1	SW480 rereplic 13µM, S2 tox inconclusive, ATXN2 expr inh 10µM, IL1B secr inh -72.9, MCF10A rereplic 4.11µM
CCC(=O)N(CCC(c1ccccc1)c1ccco1)Cc1cccs1 (centres undefined)	MCF10A rereplic 11µM
CCCOc1ccc(NC(=O)CC2C(=O)N(c3cccc(OC)c3)C(=O)N2CCc2ccncc2)cc1 (centres undefined)	none (no result: SW480 rereplic, S2 tox, ATXN2 expr inh, IL1B secr inh, MCF10A rereplic)
Cc1ccc(-c2c3c(=O)n(C)c(=O)n(C)c3c3c(C)nc4ccccc4n23)cc1	none (no result: SW480 rereplic, IL1B secr inh, MCF10A rereplic)
COc1cccc(C2NC(=O)NC(C)=C2C(=O)Nc2ccc(C)cc2)c1 (centres undefined)	none
COc1ccc(C(=O)/C=C/Nc2cccc(C)n2)cc1OC	IL1B secr inh -59.5, MCF10A rereplic inconclusive
CCOC(=S)SCC(=O)N1CCc2cc(OC)ccc2C1C1C(=O)CCCC1=O (centres undefined)	SW480 rereplic 10µM, MCF10A rereplic inconclusive
COc1cccc(-n2c(=O)c3c(C)c(C)sc3n(CC(=O)Nc3ccccc3OC)c2=O)c1	S2 tox inconclusive (no result: SW480 rereplic, IL1B secr inh, MCF10A rereplic)
CC(C)(C)OC(=O)N/N=C/c1cccn1-c1ccc([N+](=O)[O-])cc1	SW480 rereplic inconclusive
Cc1nc(-c2ccc(NC(=O)c3ccco3)cc2)cs1	ATXN2 expr inh 4µM
Cc1ncc(COC(=O)C(C)C)c2cc(C(=O)Nc3ccccc3C(F)(F)F)c(=O)oc12	none (no result: SW480 rereplic, S2 tox, ATXN2 expr inh, IL1B secr inh, MCF10A rereplic)
CCC1C(=O)NCCN1Cc1ccc2c(c1)CN(Cc1cccc(OC)c1OC)CCO2 (centres undefined)	none (no result: SW480 rereplic, ATXN2 expr inh, IL1B secr inh, MCF10A rereplic)
CC1(C)Cc2c(c(-c3ccco3)nc3sc4c(NCCO)ncnc4c23)CO1	S2 tox inconclusive (no result: ATXN2 expr inh)
Cc1ccc(-n2ncc(Br)c(Br)c2=O)cc1	S2 tox 21µM, ATXN2 expr inh inconclusive, IL1B secr inh -99, MCF10A rereplic inconclusive
COC(=O)/C=C1\SC(=Nc2ccc(OC)cc2)NC1=O	S2 tox inconclusive, MCF10A rereplic 3.7µM
COc1ccc(NC(=S)NNC(=O)C2CC2c2ccc(C)cc2)cc1 (centres undefined)	SW480 rereplic 18.4µM, MCF10A rereplic inconclusive
COc1ccccc1CNc1nc(=S)[nH]c2cc(OC)c(OC)cc12	SW480 rereplic 3.3µM
CCc1ccc(NC(=O)CC2C(=O)N(c3cccc(C)c3)C(=O)N2Cc2cccc(OC)c2)cc1 (centres undefined)	none (no result: SW480 rereplic, S2 tox, ATXN2 expr inh, IL1B secr inh, MCF10A rereplic)
